The campaign covered roughly 16,000 compounds. About 5,700 (36%) were called active. Not shown: some 24% with an inconclusive outcome. This is one part of the list. Values without a mark were called inactive. The call rests on the fitted dose curve; in most records, active means well fitted curve in the direction sought with a large enough effect; inconclusive means small, poorly fitted or top-dose-only effect, or effect the other way; inactive means no such curve, though single readings can be large or run the other way.
Each compound was assayed against Cytochrome P450 1A2 (Homo sapiens) (UniProt P05177) (assay: Cytochrome panel assay with activity outcomes). Details: recombinant CYP, pro-luciferin dealkylation, luminescence, p450-cyp1a2; series mostly up to 57.1 µM; activity, negative = inhibition: at the top concentration.
Chain of Cytochrome P450 1A2 (Homo sapiens) (P05177 whole entry, looked up): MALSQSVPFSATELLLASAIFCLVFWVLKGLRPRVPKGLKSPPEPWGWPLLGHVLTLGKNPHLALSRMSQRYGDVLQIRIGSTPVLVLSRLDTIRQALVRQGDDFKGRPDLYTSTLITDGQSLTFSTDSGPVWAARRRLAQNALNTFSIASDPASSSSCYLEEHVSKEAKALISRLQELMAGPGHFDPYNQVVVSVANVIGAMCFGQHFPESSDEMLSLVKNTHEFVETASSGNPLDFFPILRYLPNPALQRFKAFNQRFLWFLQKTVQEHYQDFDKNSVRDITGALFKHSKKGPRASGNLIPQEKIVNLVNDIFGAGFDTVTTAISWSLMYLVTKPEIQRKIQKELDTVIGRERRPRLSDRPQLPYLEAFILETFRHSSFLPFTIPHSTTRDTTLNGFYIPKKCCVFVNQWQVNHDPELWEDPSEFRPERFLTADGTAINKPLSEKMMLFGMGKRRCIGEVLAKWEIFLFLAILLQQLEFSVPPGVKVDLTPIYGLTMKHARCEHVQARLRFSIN
In the case of Cc1cc(C)nc(Nc2n[nH]c(COc3cccc4ccccc34)n2)n1, the AC50 is reported as 15.8 µM (active).
Compound Cc1nc(CN2CCCCC2)c(O)c(=O)[nH]1 has an activity, negative = inhibition of -7.06% [at 11.4 µM].
With CCOc1ccc(Cl)cc1CNCCNCC(C)O (stereo unspecified) the AC50 was 12.6 µM (active).
Cc1ccc(S(=O)(=O)Oc2ccc(/C=C(/NC(=O)c3ccccc3)C(=O)Nc3ccccc3)cc2)cc1 was tested, and the “activity, negative = inhibition” value was 2.92%.
For COc1cc(CNCc2ccccn2)ccc1OCc1ccc(Cl)cc1Cl, the AC50 was 0.316 µM (active).
CCC1CCc2c(c3ccccc3[nH]c2=O)O1 (stereo unspecified) was tested, and the AC50 was 0.562 µM (active).
In the case of COCCn1c(=O)cnc2cnc(Oc3cccc(Cl)c3)nc21, the AC50 is reported as 3.16 µM (active).
Cc1ccc(S(=O)(=O)N2CCC(C(=O)NCCCOC(C)C)CC2)cc1 was tested, and the “activity, negative = inhibition” value was -2.51%.
O=S(Cc1cc(Oc2ccccc2)nc(-c2ccccc2)n1)c1ccccc1 (stereo unspecified) was tested, and the AC50 was 2.82 µM (active).
Cc1ccc(C)c(NC(=O)C2CC3c4ccccc4C2c2ccccc23)c1 (stereo unspecified) was tested, and the “activity, negative = inhibition” value was -5.49%.
For COC(=O)c1[nH]c2ccc(Br)cc2c1NC(=O)CN1CCN(C2CCCCC2)CC1, the AC50 was 12.6 µM (active).
With NCCCNCCCCNCCCN the “activity, negative = inhibition” value was -3.62%.
In the case of Cn1c(-c2ccc3c(c2)OCO3)cc(=O)c2ccccc21, the AC50 is reported as 5.01 µM (active).
For CCNc1ncc2ncc(=O)n(CCc3ccccc3)c2n1, the AC50 was 1 µM (active).
CCOC(=O)C(Sc1ncnc2c1sc1nc(N3CCOCC3)c3c(c12)CCCC3)c1ccccc1 (stereo unspecified) was tested, and the AC50 was “inactive”.
With O=C(Nc1cccc(NC(=O)c2ccccc2[N+](=O)[O-])n1)c1ccccc1[N+](=O)[O-] the AC50 was 8.91 µM (active).
COc1ccccc1CN1CC2(CCN(C(=O)c3ccncc3)CC2)C1 was tested, and the “activity, negative = inhibition” value was -10.9%.
For CCOC(=O)C1CCN(C(=O)C2CCN(c3nc4ccc(OC)cc4s3)CC2)CC1, the “activity, negative = inhibition” value was -20.4%.
Work on O=C1NC(=O)[C@@](Cc2ccccc2)(c2cccnc2)N1 yielded an activity, negative = inhibition of -17.1% [at 2.29 µM].
For O=C(OC1CCN(c2ncc(C(F)(F)F)cc2Cl)CC1)c1ccccc1, the “activity, negative = inhibition” value was -17.9%.
Cc1cc(C)c(S(=O)(=O)N2CCN(c3ccc([N+](=O)[O-])c(NCc4ccco4)c3)CC2)c(C)c1 was tested, and the “activity, negative = inhibition” value was -24.1%.
For COc1ccc2c(c1)CCC1C2CC[C@]2(C)[C@H](NCCCCCCN3C(=O)C=CC3=O)CC[C@@H]12 (stereo partly specified), the “activity, negative = inhibition” value was -3.41%.
With CN(C)Cc1ccccc1-c1ccc2ncnc(NCc3ccccc3)c2c1 the AC50 was 15.8 µM (active).
With CCCC(=O)NNC(=O)Nc1ccccc1 the “activity, negative = inhibition” value was -5.14%.
For CCc1ccccc1NC(=S)NCc1ccc2c(c1)OCO2, the AC50 was 5.62 µM (active).
For O=C(O)CC(O)C(=O)O (stereo unspecified), the “activity, negative = inhibition” value was -6.27%.
Work on CC(C)=CCc1c2c(c3occ(-c4ccc(O)c(O)c4)c(=O)c3c1O)C=CC(C)(C)O2 yielded an activity, negative = inhibition of -3.01% [at 2.29 µM].
With O=c1c(-c2ccc(O)cc2)coc2cc(O)cc(O)c12 the AC50 was 5.01 µM (active).
Cc1cnc(CNc2ncncc2-c2ccccc2C#N)cn1 was tested, and the AC50 was 0.251 µM (active).
O=[N+]([O-])c1cccc(-c2nc(-c3cccs3)c(-c3cccs3)[nH]2)c1 was tested, and the AC50 was 1 µM (active).
For C=CCn1c(SCC(=O)N2CCc3ccccc3C2)nc2ccccc2c1=O, the AC50 was 8.91 µM (active).
O=C(NC(=S)Nc1cccc(Cl)c1N1CCCCC1)c1ccco1 was tested, and the AC50 was 12.6 µM (active).
Work on CC[C@](N)(C(=O)O)C(C)C yielded an activity, negative = inhibition of -14.6% [at 11.4 µM].
With Cc1cccc(NS(=O)(=O)c2c(C)n[nH]c2C)c1 the “activity, negative = inhibition” value was -19.9%.
With COc1ccc(C(=O)Nc2ccc3c(c2)nc(CN2CCN(C(C)=O)CC2)n3C)cc1 the “activity, negative = inhibition” value was -4.28%.
In the case of O=C(Cc1ccc(Cl)cc1)N1CCN(C(=O)c2ccco2)CC1, the “activity, negative = inhibition” value is reported as -13.2%.
Cc1cc(C)cc(-n2nnnc2-c2cn(C)nc2C(F)(F)F)c1 was tested, and the “activity, negative = inhibition” value was -26.4%.
With CC(=O)NCCNc1cc(-c2ccccc2CN(C)C)ncn1 the “activity, negative = inhibition” value was -20.9%.
CN1CCN(c2ncc3nc(-c4ccc(Cl)cc4)c(=O)n(C4CC4)c3n2)CC1 was tested, and the AC50 was 15.8 µM (active).
In the case of COC(=O)C1C(O)=C(C=NCc2ccccc2)C(=O)CC1(C)C (stereo unspecified), the “activity, negative = inhibition” value is reported as -9.45%.
C=CCn1c(=O)c(C(=O)NCCN(CC)CC)c(O)c2ccccc21 was tested, and the AC50 was 1.41 µM (active).
With CC(C)(CO)Cc1cc(C(C)(C)C)c(O)c(C(C)(C)C)c1 the AC50 was 25.1 µM (active).
For Cc1cc(NC(=O)CCCC(=O)OCC(F)(F)C(F)F)cc(C)c1C(=O)O, the “activity, negative = inhibition” value was 11.5%.
In the case of COc1ccc2[nH]cc(CCNc3ncncc3-c3ccccc3C)c2c1, the AC50 is reported as 0.631 µM (active).
In the case of COc1ncc2nc(-c3cc(F)cc(F)c3)c(=O)n(CCC#N)c2n1, the AC50 is reported as 6.31 µM (active).
With N[C@H](Cn1ccc(=O)n(Cc2ccccc2C(=O)O)c1=O)C(=O)O the “activity, negative = inhibition” value was -7.78%.
For COc1ccc(CNc2ncncc2-c2ccccc2C(F)(F)F)c(OC)c1, the AC50 was 15.8 µM (active).
In the case of CCN(CC)C(=O)CSc1nnc(C2CCCCC2)o1, the “activity, negative = inhibition” value is reported as 10.2%.
With O=C(c1ccncc1)N1CCC2(CC1)CN(c1cccc(-c3ccccc3)c1)C2 the AC50 was 15.8 µM (active).
In the case of CCN1CCCC1CNC(=O)C(=O)Nc1ccc(OC)cc1 (stereo unspecified), the “activity, negative = inhibition” value is reported as -24.6%.
O=C(O)C12CC3(C(=O)O)CC(C(=O)O)(CC(C(=O)O)(C1)C3=O)C2=O gave an activity, negative = inhibition of -4.32% [at 2.29 µM].

— PubChem BioAssay AID1851 (National Center for Advancing Translational Sciences (NCATS), 2009)
On the % scale 0 is the no-effect control and ±100 the full control effect.
